High-throughput results as filed in PubChem BioAssay.
Compounds with a hit are over-represented: about 3.9% of the library has one in this group of screens.
NTR1 agonist: agonists of human neurotensin receptor NTR1; NTR1-U2OS beta-arrestin-GFP spot imaging, agonist mode; activation, % at 20 µM; hit rate 0.17% among 330,000;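 active = activation at or above 40% of the spot to cytoplasm intensity ratio, with at least 20 cells analyzed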;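 note: 0% = DMSO without peptide and 100% = 100 nM NTR1 peptide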
Target sequence (P30989 whole entry, looked up): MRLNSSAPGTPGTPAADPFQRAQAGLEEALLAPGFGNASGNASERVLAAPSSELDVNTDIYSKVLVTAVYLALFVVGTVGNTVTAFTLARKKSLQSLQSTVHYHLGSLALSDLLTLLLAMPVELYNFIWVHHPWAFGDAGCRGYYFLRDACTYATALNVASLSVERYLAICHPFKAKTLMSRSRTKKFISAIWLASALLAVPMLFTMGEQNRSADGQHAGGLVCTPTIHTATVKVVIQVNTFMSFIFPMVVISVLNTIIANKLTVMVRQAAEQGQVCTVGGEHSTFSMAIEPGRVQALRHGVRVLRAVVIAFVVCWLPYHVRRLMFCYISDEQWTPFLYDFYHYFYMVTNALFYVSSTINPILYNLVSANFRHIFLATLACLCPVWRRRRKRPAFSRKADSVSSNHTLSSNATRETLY
UBC9 SUMO inh: blocks human SUMOylation mediated by UBC9; hit rate 0.36% among 290,000; inhibition, % at 35 µM; P63279; AID 2006; HTRF SUMOylation assay, SAE1/SAE2 + UBC9, in vitro; in the data active = inhibition above about 50%, passing the limit was not always enough
Target sequence (P63279 whole entry, looked up): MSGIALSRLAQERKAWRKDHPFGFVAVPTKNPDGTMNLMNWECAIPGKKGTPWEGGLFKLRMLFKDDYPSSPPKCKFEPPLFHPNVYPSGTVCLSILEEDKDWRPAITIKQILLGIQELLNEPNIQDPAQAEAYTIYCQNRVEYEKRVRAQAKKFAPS
H9c2 protect: protects H9c2 cardiomyocytes from peroxide injury. H2O2 injury protection, ATPLite, 2 h. AID 588492. protection from H2O2 cell death, % at 20 µM. hit rate 0.63% among 360,000;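 active = compounds giving at least 50% protection of heart cells from peroxide-induced death in the single-dose screen, raw or plate-pattern-corrected value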;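 note: 0% = DMSO wells with peroxide and 100% = DMSO wells without peroxide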
ALR H2O2 inh: human ALR oxidase inhibition via reduced H2O2; purified ALR, DTT oxidation, H2O2 HRP-luminol luminescence; inhibition, % (no concentration beside the values); hit rate 3.8% among 290,000; AID 485317;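 active = mean replicate inhibition above about 79%, with every replicate also reaching it, limit read from the data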
An asterisk follows results filed as active; ? = inconclusive; nt = not tested or not shown.

SMILES	NTR1 agonist	UBC9 SUMO inh	H9c2 protect	ALR H2O2 inh
O=C(Cc1c(Cl)cccc1Cl)OCC(=O)c1ccc[nH]1	nt	nt	3.1	nt
N#Cc1ncc(C(F)(F)F)cc1Sc1ccc(N)cc1	-1.0	0.6	-14.8	82.2*
COc1ccc(CC(=O)Nc2nc3ccc(F)cc3s2)cc1S(=O)(=O)N1CCOCC1	-1.7	5.6	-3.1	98.7*
COc1cc2[nH]c(C(=O)N3CCc4ccccc4C3)cc2c(OC)c1OC	0.1	nt	-1.1	-7.5
Nn1c(SCc2cccc3ccccc23)nnc1-c1ccco1	-1.5	3.7	5.0	99.1*
CCCCOP(=O)(c1ccc(N(C)C)cc1)C(O)c1ccc(N(C)C)cc1 (configuration not stated)	-2.1	15.3	0.4	92.3*
COc1cc(CNCc2cccs2)ccc1OCc1cccs1	-0.7	-10.2	-7.0	0.6
Cc1nn(C(C)c2n[nH]c(=S)n2-c2ccc(F)cc2)c(C)c1[N+](=O)[O-] (configuration not stated)	-2.7	-6.6	5.8	4.9
CN1CCC(=NNC(=O)c2ccc(N(Cc3ccccc3Cl)S(C)(=O)=O)cc2)CC1	0.7	-3.8	-7.4	-12.4
Cc1ccc(OC(=O)COc2ccccc2C)c(-n2nc3ccccc3n2)c1	-0.5	2.3	-12.6	96.3*
CCc1ccc(OCC(=O)N/N=C2\CC(=O)c3ccccc32)cc1	2.5	86.9*	-18.1	-61.3
CCOc1ccc(NC(=O)CSc2nc(=O)n(Cc3cccnc3)c3c2CCC3)cc1	-0.3	nt	3.6	98.9*
COc1cc(-c2nnc(-c3ccccc3)o2)cc(OC)c1OC	-4.6	29.2	35.6	-4.7
COc1ccc(/C(O)=C2/C(=O)C(=O)N(CCCN3CCOCC3)C2c2ccc(C)cc2)cc1 (configuration not stated)	-1.5	-8.3	5.2	12.5
Cc1ccc(NCc2ccccc2O)cc1C	2.4	-0.9	-10.5	91.4*
CN(C)c1ccc(CNS(=O)(=O)c2csc(C(N)=O)c2)cc1	0.5	3.9	-3.6	93.1*
CC(OC(=O)c1cccc(S(=O)(=O)N(C)C)c1)C(=O)NCC(=O)Nc1ccc(F)c(F)c1F (configuration not stated)	nt	nt	-7.9	nt
O=C(Nc1ccc(N2CCOCC2)cc1)c1cccc(-n2cnnc2)c1	0.1	9.6	-2.7	1.0
COc1cccc(C2C3=C(Nc4[nH]n(-c5ccccc5)c(=O)c42)c2ccccc2C3=O)c1 (configuration not stated)	nt	-2.3	nt	?
CC(NC(=O)C(Cc1ccccc1)n1cccc1)c1ccccc1 (configuration not stated)	0.7	9.6	-2.6	-1.2
COc1ccc(CNc2nc(-c3cccnc3)nn2C(=O)C(C)C)cc1	nt	17.8	3.2	nt
COC(=O)/C(=N\Nc1ccc(Cl)cc1)Sc1nnc(-c2ccc(OC)cc2)n1C	0.3	-5.5	1.7	94.6*
Cn1c(O)c(/C=N/Nc2ccccc2)c(=O)n(C)c1=O	1.1	-2.6	2.1	100.2*
CC1=C(C#N)C(=O)N(C2CCS(=O)(=O)C2)C(=O)/C1=C\c1ccco1 (configuration not stated)	-0.4	90.3*	nt	15.3
Cc1cccc(-n2c(N)cc(=O)nc2SCC(=O)Nc2ccccc2)c1	-0.5	-2.1	9.5	98.0*
SMILES	NTR1 agonist	UBC9 SUMO inh	H9c2 protect	ALR H2O2 inh
CCNc1nc(NCC)n2c(SCC(=O)c3ccccc3F)nnc2n1	1.8	6.4	-3.9	93.8*
Cc1cnc(C(=O)Nc2nnc(SCc3c(Cl)cccc3Cl)s2)cn1	-0.3	-2.6	54.5*	-8.6
O=C(NCc1ccco1)c1cc2c(s1)CSC2	0.4	42.3	nt	98.8*
CCN(CC)CCCNCC(=O)Nc1cc(C)on1	0.8	12.8	-0.8	nt
C/C(N)=C(/C#N)C(=O)CSc1nnc(Nc2ccccc2)s1	1.0	-1.6	56.8*	42.1
CCC(C)C(=O)N1CCc2cc(-c3csc(N)n3)ccc21 (configuration not stated)	3.1	23.1	-22.4	98.2*
N#Cc1ccc(CSc2ccccn2)c(Cl)c1	1.4	7.3	-5.5	nt
CN1c2ccccc2C(O)=C(C(=S)Nc2ccccc2)S1(=O)=O	0.3	3.1	-11.7	48.3
O=[N+]([O-])c1ccc(O)c(/C=N/Nc2ccccn2)c1	nt	-93.2	26.0	nt
O=C(COC(=O)/C=C/c1cccc(F)c1)Nc1ccc(Cl)cn1	-0.1	10.1	-4.2	nt
CCN(CC)c1ccc(NC(=O)CN2CCN(c3nc(C)cc(C)n3)CC2)cc1	3.9	-5.6	-3.7	98.0*
O=C1c2c(O)ccc(O)c2C(=O)c2c(NCCNCCO)ccc(NCCNCCO)c21	1.9	nt	-9.7	99.8*
Cc1ccc(Sc2nc3ccc(C)cn3c(=O)c2/C=N/O)cc1	5.2	20.5	-13.4	98.6*
COc1cc(NS(=O)(=O)c2ccc(NC(=O)/C=C/c3cccc([N+](=O)[O-])c3)cc2)ncn1	0.0	18.7	2.0	89.1*
N#CCCn1cc(/C=N/N=C2\NC(=O)C(CC(=O)O)S2)c(-c2ccc(F)cc2)n1 (configuration not stated)	-0.1	11.4	2.3	-30.0
COc1cc(NC(=O)c2ccc3c(SCC(=O)O)c4c(nc3c2)CCC4)cc(OC)c1OC	7.0	2.8	-3.7	-4.7
COc1cc(C(=O)Oc2cc(N)n(S(=O)(=O)c3ccccc3)n2)cc(OC)c1OC	3.0	-3.7	-2.3	nt
COc1cc(NCCCCCCCN)c2ncccc2c1	1.2	51.8*	-12.6	96.3*
COc1ccc(C(=O)Nc2ccc(N3CCCC3)cc2)cc1OC	0.6	-5.5	-3.5	99.1*
Cn1cccc1C(=O)OCC(=O)N1CCN(c2ccccc2)CC1	0.1	nt	0.6	97.9*
CC(OC(=O)c1ccc(Cl)cc1)C(=O)NCc1ccc2c(c1)OCO2 (configuration not stated)	-2.2	nt	2.3	nt
CC(=O)SCC(=O)N=c1sc2cc(F)ccc2n1C	0.4	4.2	-14.3	99.0*
CN(CC(=O)NCCc1ccccc1)S(=O)(=O)c1cccc2nsnc12	0.1	-3.9	4.3	-1.5
Cc1oc2c(c(C)cc3oc(=O)c(CC(=O)N[C@@H](CC(C)C)C(=O)O)c(C)c32)c1C	8.7	47.8	8.6	30.2
CN1/C(=C\C=N\NC(=O)c2cccnc2)C(C)(C)c2ccccc21	-0.1	6.6	-10.2	97.8*
SMILES	NTR1 agonist	UBC9 SUMO inh	H9c2 protect	ALR H2O2 inh
Brc1ccc(-c2nn3c(-c4ccccn4)nnc3s2)o1	-0.2	-7.3	52.2*	1.0
Oc1ccc2cc(Br)ccc2c1CN1CCCC1	-0.3	-1.8	-8.0	76.5*
COc1ccc(CCNC(=O)CSC(=O)c2ccccc2)cc1OC	-0.7	-5.0	14.9	98.8*
COc1ccc(CCNC(=O)CCS(=O)(=O)c2ccc3nc(C)sc3c2)cc1OC	5.2	2.6	0.5	-2.8
O=C(CSc1nnc(Cn2cnc3ccccc32)o1)Nc1cccc2ccccc12	-0.9	-11.8	0.8	99.3*
CCn1c(-c2ccccc2)csc1=Nc1ccc(O)cc1	-0.2	0.4	-6.1	98.9*
